Source: PubChem (National Center for Advancing Translational Sciences (NCATS))
Compounds with a hit are over-represented: about 0.38% of the library has one in this group of screens.
EPAC2 ag: EPAC2 (human) agonism. Potency, µM (top dose mostly 154 µM), hits mostly activators. EPAC2 activation, biochemical qHTS; response scale: 100% = 6.5 mM cAMP response. Q8WZA2. 360,000 compounds, 0.079% hits. AID 720711; also: nearly all actives have a fitted effect of over 50% in size
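Guanine nucleotide exchange by EPAC2 is measured as reduced fluorescence of BODIPY-GDP once it is released from 250 nM Rap1B. Plates are read kinetically for 30 min at room temperature; results are scaled to 6.5 mM cAMP.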
EPAC1 agonist: activates human EPAC1 exchange factor | EPAC1 agonist qHTS, biochemical assay; response scale: 100% = response to 6.5 mM cAMP | 360,000 compounds, 0.073% hits | Potency, µM (top dose mostly 154 µM), most hits filed as activators | AID 720707 | O95398; also: nearly all actives have a fitted effect of over 60% in size
Target sequence (O95398 whole entry, looked up): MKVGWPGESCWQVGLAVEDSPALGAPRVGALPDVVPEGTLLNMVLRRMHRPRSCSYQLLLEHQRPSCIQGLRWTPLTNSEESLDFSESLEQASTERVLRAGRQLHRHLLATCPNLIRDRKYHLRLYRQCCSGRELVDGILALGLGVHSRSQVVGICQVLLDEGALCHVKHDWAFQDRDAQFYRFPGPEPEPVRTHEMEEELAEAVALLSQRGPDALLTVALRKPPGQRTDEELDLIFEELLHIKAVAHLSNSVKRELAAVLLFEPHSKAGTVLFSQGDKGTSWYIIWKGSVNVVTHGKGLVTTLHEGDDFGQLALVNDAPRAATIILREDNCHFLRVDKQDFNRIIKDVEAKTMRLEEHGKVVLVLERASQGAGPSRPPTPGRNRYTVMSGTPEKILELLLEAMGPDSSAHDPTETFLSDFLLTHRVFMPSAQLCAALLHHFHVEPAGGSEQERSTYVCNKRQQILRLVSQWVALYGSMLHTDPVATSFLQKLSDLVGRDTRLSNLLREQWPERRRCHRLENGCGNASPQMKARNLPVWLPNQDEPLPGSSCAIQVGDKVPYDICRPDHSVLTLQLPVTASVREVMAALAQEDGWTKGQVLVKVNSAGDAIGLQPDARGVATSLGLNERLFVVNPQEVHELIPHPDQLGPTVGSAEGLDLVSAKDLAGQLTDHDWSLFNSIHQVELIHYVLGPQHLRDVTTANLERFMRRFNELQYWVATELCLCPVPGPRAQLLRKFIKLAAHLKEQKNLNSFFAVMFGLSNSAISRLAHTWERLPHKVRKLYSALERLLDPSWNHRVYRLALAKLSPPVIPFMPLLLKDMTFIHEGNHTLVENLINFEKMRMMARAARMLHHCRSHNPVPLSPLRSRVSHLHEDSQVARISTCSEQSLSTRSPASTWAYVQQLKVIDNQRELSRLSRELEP
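Multi-concentration qHTS readout: loss of Rap1B-bound BODIPY-GDP fluorescence driven by 100 nM EPAC1 with excess GDP (50 uM), monitored kinetically at room temperature; agonist response expressed relative to 6.5 mM cAMP.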
EPAC2 antagonist: blocks human EPAC2 exchange factor | Q8WZA2 | EPAC2 GEF exchange of Rap1B-BODIPY-GDP, fluorescence | Potency, µM (doses to about 114 µM), actives largely listed as inhibitors | 360,000 compounds, 0.18% hits | AID 720708; also: nearly all actives have a fitted effect of over 45% in size
EPAC1 antagonist: antagonists of human EPAC1. O95398. EPAC1 GEF assay, Rap1b-BODIPY-GDP exchange fluorescence. Potency, µM (doses to about 115 µM), usual class: inhibitors. 360,000 compounds, 0.14% hits; also: nearly all actives have a fitted effect of over 50% in size
Numbers stand for hits; - = inactive; ? = inconclusive; ! = a repeat was not active. Calls follow the shape of the dose curve; as a rule, active = well fitted curve in the direction sought with a large enough effect; inconclusive = small, poorly fitted or top-dose-only effect, or another doubt; inactive = no such curve, though single readings can be large; an effect the other way counts as inactive or inconclusive.

SMILES	EPAC2 ag	EPAC1 agonist	EPAC2 antagonist	EPAC1 antagonist
COc1cc(/C=C/C(=O)c2ccc(O)cc2)ccc1OCC#N	-	-	-	?
O=C(NCC(=O)N1CCCCCCC1)c1ccc(Cl)c(Cl)c1	-	-	-	-
CC(=O)NC(C)(c1ccccc1)c1nc(-c2csc3ccccc23)cs1 (stereo not drawn)	-	-	?	-
COc1ccc(/C=N/NC(=O)CCN2CCN(c3ccccc3)CC2)c(OC)c1OC	-	-	-	-
COc1ncccc1-c1cc2nc(NCCCN(C)C)n(C)c(=O)c2s1	-	-	-	-
CCCCCCN1C[C@@H](O)[C@H](n2cc(C3CC3)nn2)C[C@@H]1c1ccc(Cl)cc1	-	-	-	-
COc1ccc(N=Cc2c(O)n(-c3cccc(C)n3)c(=O)c3ccccc23)c(OC)c1	100µM	-	-	-
CC(C)(C)c1cc(CNC(=O)C2CCC(=O)N(Cc3ccccc3F)C2)[nH]n1 (stereo not drawn)	-	-	-	-
CCCCCn1nc(-c2ccccc2)c2nc3ccccc3nc21	100µM	-	-	-
O=C(NCc1ccc(Br)cc1)OC1CC2CC1[C@H]1CCCCN1C2=O (stereo partly drawn)	-	-	-	-
NC(=O)C1=CC2C3C=CC2(O)C(=O)OC3O1 (stereo not drawn)	-	-	-	-
O=C(Nc1ccc2nc(-c3ccco3)c(-c3ccco3)nc2c1)N1CCN(c2ccccn2)CC1	-	-	-	35µM
O=C(O)c1cc(O)c2c(c1)[C@@H]([C@H]1c3cc(C(=O)O)cc(O)c3C(=O)c3c(O[C@@H]4O[C@H](CO)[C@@H](O)[C@H](O)[C@H]4O)cccc31)c1cccc(O[C@@H]3O[C@H](CO)[C@@H](O)[C@H](O)[C@H]3O)c1C2=O	-	-	?	35µM
Cn1c(=O)c(Nc2ccc(Cl)cc2)c2c3c(cccc31)C(=O)c1ccccc1-2	112µM	?	-	-
Cc1occc1C(=O)N=Nc1c(O)n(C)c2ccccc12	-	-	-	-
CC(C)[C@@H]1Cc2[nH][nH]c(=O)c2[C@H](C(C)C)O1	-	-	-	-
O=c1[nH][nH]c2c(N=Cc3ccccc3O)ccc(F)c12	-	-	-	40µM
COc1cc2c(cc1OC)-c1cc(NC3CCCCCCC3)nc(=O)n1CC2	-	-	-	-
Cc1c(N)c(C(C)(C)C)cc(C(C)(C)C)c1[N+](=O)[O-]	-	-	-	-
COc1ccc(CN2C[C@]3(CO)O[C@@H](CO)C[C@@H]3S2(=O)=O)cc1	-	-	-	-
COCCN(C(=O)COC(=O)C12CC3CC(CC(C3)C1)C2)c1c(N)n(Cc2ccccc2)c(=O)[nH]c1=O	-	-	-	-
CCc1ccc(O)c(N=Cc2ccccc2O)c1	-	-	-	-
O=c1cc(-c2ccccc2Cl)oc2c(NS(=O)(=O)c3cc(Cl)cc(Cl)c3O)ccc(O)c12	-	-	28µM	35µM
O=C(CSc1cccc2cccnc12)N/N=C/c1cccc(O)c1	-	-	-	-
COc1cnc(-c2ccccn2)nc1Oc1c(C)cccc1C	-	-	14µM	-
SMILES	EPAC2 ag	EPAC1 agonist	EPAC2 antagonist	EPAC1 antagonist
Cc1nc(CN(C)c2ncnc3ccc(-c4ccc5c(c4)OCO5)cc23)cs1	-	-	32µM	-
CC(=O)OCCn1c(C)[n+](CCOC(C)=O)c2cc(Cl)c(Cl)cc21	-	-	-	-
Cc1cc2nc3c(=O)[nH]c(=O)[nH]c3nc2c([N+](=O)[O-])c1N	-	89µM	-	-
COc1cccc(C(=O)NNC(=S)NC2CCCCC2)c1	-	-	-	50µM
O=C(/C=C/c1ccc([N+](=O)[O-])cc1)Nc1cccc(C(=O)Nc2ccccc2C(=O)O)c1	-	-	-	28.2µM
COc1cccc(CNC(=O)[C@@H]2CCCN2C(=O)[C@@H]2CCCN2C(=O)c2cccs2)c1	-	-	-	-
O=C1CC(Cc2ccccc2)C(=O)N1CCc1ccc2c(c1)OCO2 (stereo not drawn)	-	-	11µM	-
OCc1ccccc1-c1cnc2cccnn12	-	-	-	-
NS(=O)(=O)c1ccc2c(c1)C1C=CCC1C(C1CC=CCC1)N2 (stereo not drawn)	-	-	-	71µM
CC(C)CSC1=NSC2=NC(=O)/C(=C\c3coc4ccccc4c3=O)C(=N)N12	?	-	-	-
CN1CC=C2C(C#N)=C(N)C(C#N)(C#N)C(CCc3ccccc3)C2C1 (stereo not drawn)	50.1µM	?	44.7µM	?
COCCCNc1c2c3c(cccc3[nH]c1=O)C(=O)c1ccccc1-2	100µM	100µM	-	-
CC1(Cc2cc(Cl)ccc2C(F)(F)F)C(=O)Nc2cc(C(F)(F)F)ccc21 (stereo not drawn)	-	-	-	-
CN1C(=O)/C(=C/c2coc3ccc(O)cc3c2=O)SC1=S	-	-	-	-
Cc1ccc2nc3sc(C(=O)NCc4ccco4)c(N)c3cc2c1	-	100µM	-	-
CCc1nnc(NS(=O)(=O)c2ccc(N/C=C\C(=O)c3ccc4ccccc4c3)cc2)s1	-	-	-	50.1µM
COc1ccc(CN(C)C(=O)c2cccc(NC(=O)CC3SC(N4CCCCC4)=NC3=O)c2)c(OC)c1 (stereo not drawn)	-	-	-	-
CC[n+]1c(/C=C/C=C/N(C(C)=O)c2ccccc2)sc2cc(OC)ccc21	?	100µM	-	-
CC(=O)Nc1ccccc1OCC(=O)NC(C)c1ccccc1 (stereo not drawn)	-	-	-	-
CC1=Nc2ccc(C)cc2/C1=C/c1c(N)n2c(S(=O)(=O)C(C)C)nsc2nc1=O	-	-	-	50.1µM
COc1ccc(-c2cc(C(F)F)n3ncc(C(=O)N4CCc5ccccc54)c3n2)cc1	100µM	-	-	-
Cc1ccc(C(=O)OC(C)C(=O)N(C)C2CCCCC2)cc1S(=O)(=O)N1CCCCC1 (stereo not drawn)	-	-	-	-
O=C(O)CCc1ccc(-c2ccc(Br)cc2)n1-c1ccc(O)cc1	-	-	50µM	-
CC(C)CN(C(=O)CSc1nc2ccccc2o1)c1c(N)n(Cc2ccccc2)c(=O)[nH]c1=O	-	-	-	-
O=C(COc1ccc2ccccc2c1)Nc1cccc(C(=O)Nc2ccccc2C(=O)O)c1	-	-	-	44.7µM
COC(=O)c1cccc(NC(=O)/C=C/c2ccc([N+](=O)[O-])cc2)c1	-	-	-	-
CCCCNC(=O)C1(C)CCC(=O)N1CCCn1ccnc1 (stereo not drawn)	-	-	-	-
Cc1cc(/C=C2\C(=N)N3N=C(c4ccco4)SC3=NC2=O)c(C)n1Cc1ccccc1	-	-	-	?
